In all, about 33,000 sequences were measured (“E-score (-0.5 to 0.5)”: median about -0.0014, highest 2% from about 0.25 on). This excerpt belongs to a sample that is enriched for the highest values.
target: T1, Cad1 (UniProt P24813); experiment: PBM E-score (8-mer binding enrichment) (E-score (-0.5 to 0.5)); higher = stronger / more preferred TF binding; conditions: protein concentration: 100 nM; construct: GST-full length
T1 sequence: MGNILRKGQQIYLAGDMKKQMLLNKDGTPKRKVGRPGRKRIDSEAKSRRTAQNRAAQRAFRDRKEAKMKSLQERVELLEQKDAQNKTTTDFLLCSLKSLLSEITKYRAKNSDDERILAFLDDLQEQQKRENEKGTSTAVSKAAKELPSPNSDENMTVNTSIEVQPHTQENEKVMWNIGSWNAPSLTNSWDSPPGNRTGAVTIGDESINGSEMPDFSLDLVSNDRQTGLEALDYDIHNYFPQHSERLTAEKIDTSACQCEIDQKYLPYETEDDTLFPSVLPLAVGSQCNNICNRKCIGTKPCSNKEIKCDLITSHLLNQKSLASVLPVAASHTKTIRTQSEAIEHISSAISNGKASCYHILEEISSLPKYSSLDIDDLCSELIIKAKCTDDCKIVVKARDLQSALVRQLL
Description: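 Universal 'all 10-mer' protein binding microarrays (Agilent AMADID 015681) probed with GST-tagged S. cerevisiae TFs (full-length or DBD) made by in vitro transcription/translation (PURExpress), about 100-200 nM. Bound TF was detected with fluorescent anti-GST. Each ungapped 8-mer (which stands for itself and its reverse complement) is scored by the PBM enrichment score (E-score), a modified Wilcoxon-Mann-Whitney statistic from -0.5 to +0.5, computed with the Universal PBM Analysis Suite. Scale: above 0.35 generally sequence-specific binding.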

Row | Sequence | PBM E-score
1 | AATTCGCC | 0.154
2 | AGAATTCA | 0.126
3 | ATTACACG | 0.0358
4 | ATAAGCAA | 0.296
5 | ATGGCCAA | -0.046
6 | CGCAGATC | 0.098
7 | CGCTAGAG | -0.115
8 | GGGTCTAC | -0.0723
9 | AAAATAAT | 0.314
10 | ACGAAAAC | 0.259
11 | ATTATCAC | 0.151
12 | CCCAGACA | -0.108
13 | AAGATTAG | 0.144
14 | AGACGCAC | 0.0398
15 | TAGTAACA | 0.255
16 | GTATATTA | 0.115
17 | GGACGTTA | 0.0449
18 | CTTCACGA | -0.199
19 | ATCCTAGA | -0.0558
20 | TATCGCGA | 0.259
21 | CGTACTTC | 0.096
22 | ACTCGTAT | 0.0214
23 | ACATAATG | 0.172
24 | AATGCGCA | 0.342
25 | ATAATTGA | 0.149

Row | Sequence | PBM E-score
26 | TTATTCAA | 0.252
27 | AAAAAAAC | 0.121
28 | CAACAGGA | -0.182
29 | AATATCGA | 0.242
30 | AAAATTTG | 0.196
31 | CATCGCTC | -0.187
32 | ATTGCTAA | 0.256
33 | TAATTTGA | 0.106
34 | GTTCCGCA | 0.252
35 | ATAACGAC | 0.189
36 | ACTAATTC | 0.306
37 | ACACCAAG | -0.0199
38 | GAATGATA | 0.223
39 | AACAGGGC | 0.0552
40 | ATCATAAG | 0.0855
41 | ATTAGGGC | -0.0576
42 | GCAATCCA | 0.0441
43 | AGTTTTGG | 0.127
44 | GCCGCAAC | 0.0201
45 | CGCAGACG | 0.257
46 | ATGGACCC | -0.0809
47 | ATTACAGG | 0.228
48 | TACTACTA | 0.157
49 | GAGCCCAC | -0.1
50 | AATCAGCC | 0.0909

Row | Sequence | PBM E-score
51 | GCGCATTA | 0.265
52 | GCTTCACA | -0.0729
53 | ATAACAAA | 0.312
54 | AATTATCG | 0.247
55 | ATTATTCA | 0.26
56 | AGTAATAG | 0.16
57 | CAACCGAC | 0.252
58 | GTGTTTAA | 0.233
59 | ATAAGTTC | 0.197
60 | CGTTGAAG | -0.178
61 | ATAAGCTA | -0.0126
62 | ACAGACAC | 0.122
63 | AAGGCACA | -0.0665
64 | CATTACAC | 0.0518
65 | CGATCGAC | 0.272
66 | AATTAGAT | 0.252
67 | CGCACTTC | -0.184
68 | TAACAATA | 0.165
69 | CTCCGCAG | 0.00742
70 | AAGAGCCA | 0.0145
71 | CTTACATC | -0.00465
72 | ATCGTGCG | 0.325
73 | AGTTAGTA | 0.0725
74 | CACTAGAA | -0.0573
75 | AAGAATTC | 0.0649

Row | Sequence | PBM E-score
76 | ACTTACGA | 0.184
77 | CAAGCACG | 0.152
78 | ACACGAAA | 0.257
79 | CCCTAACC | -0.157
80 | TCCGCGAA | 0.202
81 | CAAAATTA | 0.187
82 | ACTAATGA | 0.128
83 | ATACATAT | 0.286
84 | CCGACCTC | -0.0414
85 | CTTTACTA | 0.213
86 | CCCAGATA | -0.0901
87 | GACAAAGC | 0.06
88 | ATGCTCCG | -0.114
89 | TTATCAAA | 0.3
90 | GCGCGCTA | 0.326
91 | TATTAAGA | 0.0149
92 | GAATATTA | 0.227
93 | ACTATAGT | 0.293
94 | CTAGCCCA | -0.145
95 | AGACGCCT | -0.1
96 | ACGTTAAC | 0.102
97 | GTAATTAA | 0.218
98 | CCAAATCA | -0.041
99 | ATTATATC | 0.0433
100 | TAAGCACA | 0.295

Row | Sequence | PBM E-score
101 | CCAGTTTC | -0.155
102 | ACGCTTTA | 0.0919
103 | ACAATAGA | -0.144
104 | CAGCTGAG | 0.0708
105 | GATGATTA | 0.126
106 | AAAATATA | 0.208
107 | CGAGGCAG | 0.0833
108 | ATTATATA | 0.306
109 | ATCCAACC | -0.0228
110 | AACTTATA | 0.257
111 | AATGCATT | 0.229
112 | AATTTTGG | 0.149
113 | AAATTAGT | 0.273
114 | CTCAGGCA | 0.034
115 | CGAATACC | -0.104
116 | GGCTTACA | 0.229
117 | CGTATTAA | 0.0596
118 | ATATTATA | 0.164
119 | ATATTAAT | 0.368
120 | CAACTGTG | -0.031
121 | ATTACAAG | 0.0206
122 | GTTAGTAA | 0.422
123 | AGCATATC | 0.025
124 | GGTCGCTA | -0.112
125 | TGTCCGAA | 0.266

Row | Sequence | PBM E-score
126 | CATTAATC | 0.153
127 | CGTTAGCC | 0.0683
128 | AACGAAAC | 0.187
129 | ATACTTAC | 0.0308
130 | CAGGGAAA | -0.054
131 | CTAATCAA | 0.238
132 | CTGTAGCC | -0.0863
133 | GGCGGCTA | 0.0654
134 | ACCGCCGA | -0.0944
135 | CAAGTGGA | -0.0832
136 | AATTATAC | 0.172
137 | GATTAACA | 0.163
138 | AAATTACA | 0.191
139 | ACAACTAT | 0.0919
140 | TGCTCCAA | 0.0768
141 | GTCTGCTA | 0.218
142 | CGCGCGGA | 0.212
143 | AATATATA | 0.244
144 | AACGTAGA | 0.0503
145 | GGTATACA | 0.0215
146 | GGGCAACA | -0.0207
147 | GATGACAA | 0.304
148 | AAATACCC | 0.136
149 | CGTCGACC | 0.118
150 | TCCTGACA | 0.125

Row | Sequence | PBM E-score
151 | ACTTACAA | 0.278
152 | GCTAAGCC | -0.109
153 | CCGCGCTC | 0.097
154 | ACAAATGC | 0.255
155 | ATTTGTCC | 0.253
156 | TGTTGGAA | 0.192
157 | ACGGAACC | 0.218
158 | CACCTAAA | 0.0285
159 | CCCTGAAC | 0.229
160 | GATACACA | 0.0908
161 | TACGAAAA | 0.0721
162 | GAACAACA | -0.043
163 | TGCTGAAA | -0.0176
164 | AATCAACA | 0.275
165 | ATATCGCG | 0.267
166 | ACTAATCA | 0.344
167 | CTGCTTAC | 0.276
168 | ACATATTG | 0.0269
169 | ATTGTACA | 0.106
170 | CCGCCGTC | 0.117
171 | ACTAATAA | 0.226
172 | GAGTTGAC | -0.0116
173 | AATGCGCT | 0.0389
174 | ACAAATAA | 0.206
175 | GACATGTA | 0.0721
